Screens deposited in PubChem by National Center for Advancing Translational Sciences (NCATS).
The list is not random: actives were taken first. Their share in the collection is about 19%.
HT1080 IDH1KD tx: toxicity to HT-1080 IDH1 knockdown cells (counter line) | 360,000 tested, 2% active | AID 686971 | HT-1080 IDH1 knockdown viability, ATP luminescence, 48 h | Potency, µM (doses to about 46.1 µM), usual class: cytotoxic
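Luminescent ATP read-out (CellTiter-Glo, 10 min at room temperature) after 48 h compound exposure at 37 °C gave viability of IDH1-knockdown HT-1080 cells. Activity was normalised to DMSO and cell-free wells, then fitted as concentration-response curves.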
IL-1B inflam inh: inhibitors of inflammasome signaling (IL-1 beta secretion) | activity change, % at 57.5 µM | THP-1 LPS/ATP IL-1B secretion, AlphaLISA, 16 h; stronger effect = lower value | 360,000 tested, 4.7% active; in the data active = activity change below about -50%; inconclusive = mostly about -30% to -49%
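THP-1 cells pretreated 1 hr with compounds (up to 57.5 uM final), then stimulated with LPS (250 ng/mL final) plus ATP (1.25 mM final); secreted IL-1B measured by AlphaLISA after 16 hr, decreased signal indicating inhibition.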
HT1080-NT tox: kills 2HG-producing HT-1080-NT fibrosarcoma cells | HT-1080-NT fibrosarcoma viability, CellTiter-Glo ATP luminescence, 48 h | Potency, µM (highest dose often 46.1 µM), hits mostly cytotoxic | 360,000 tested, 1.6% active | AID 686970;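 also: NT is the 2HG producing partner of a matched IDH1 knockdown line; nearly all actives have a fitted effect of over 55% in size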
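Compounds were tested in concentration-response format on HT-1080-NT cells for 48 hours at 37 degrees C. Cell viability came from CellTiter-Glo luminescence; curves were classified by r2, response magnitude and activity.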
DT40 TDP1 no CPT: qHTS for Inhibitors of human tyrosyl-DNA phosphodiesterase 1 (TDP1): qHTS in cells in absence of CPT. Potency, µM (top dose mostly 46.2 µM), hits mostly inhibitors. DT40 Tdp1-/- hTDP1 cells, no CPT, ATP luminescence, 48 h. 420,000 tested, 15% active. AID 686978, 2013; also: nearly all actives have a fitted effect of over 55% in size
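Camptothecin absent (DMSO only). Human TDP1-complemented DT40 knockout cells, 400 cells/well, 37 °C for minimum 48 hr; ATP measured via CellTiter-Glo, 30 min dark incubation, luminescence.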
DT40 TDP1 CPT: DT40-hTDP1 cell growth loss with CPT; chicken DT40 Tdp1-/-;hTDP1 cells + 20 nM CPT, ATP luminescence, 48 h; Potency, µM (top dose mostly 46.2 µM), most hits filed as inhibitors; 420,000 tested, 12% active; AID 686979; also: nearly all actives have a fitted effect of over 55% in size
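Chicken DT40 Tdp1-/- cells complemented with human TDP1, 400 cells/well, exposed to compounds plus 20 nM camptothecin for at least 48 h at 37 C; viability read as ATP content by CellTiter-Glo luminescence.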
Hits are given with their value; . = inactive; ? = inconclusive; / = no result shown; [ ] = remark or other dose. Unless noted, calls follow the shape of the dose curve; as a rule, active = well fitted curve in the direction sought with a large enough effect; inconclusive = small, poorly fitted or top-dose-only effect, or another doubt; inactive = no such curve, though single readings can be large; an effect the other way counts as inactive or inconclusive.

SMILES | HT1080 IDH1KD tx | IL-1B inflam inh | HT1080-NT tox | DT40 TDP1 no CPT | DT40 TDP1 CPT
CCC(C)(C)C1CCC2(CC1)NC(=O)N(CC(=O)Nc1cc(C(F)(F)F)ccc1N1CCOCC1)C2=O (centres undefined) | . | . | . | ? | ?
CC[n+]1c(/C=C/c2ccc(OC)c(OC)c2)ccc2ccccc21 | . | . | . | ? | ?
COc1cc2c(NC3CCN(C)CC3)nc(N3CCCN(C)CC3)nc2cc1OCC1CCCNC1 (centres undefined) | / | / | / | . | .
CCCCN(CC)CCCNC(=O)c1cc2c(-c3ccc(OC)c(OC)c3)nn(C)c2s1 | ? | -70 | ? | ? | ?
COc1ccc(S(=O)(=O)N/N=C(/C)c2ccncc2)cc1OC | . | . | . | . | .
Cc1[nH][nH]c(=O)c1C(c1ccc(-c2ccc(Cl)c(Cl)c2)o1)c1c(C)[nH][nH]c1=O | . | . | . | 2.6µM | 3.3µM
CC(NS(=O)(=O)OCC(Cl)(Cl)Cl)c1ccc(C(C)(C)C)cc1 (centres undefined) | 29µM | -72 | ? | ? | 16µM
CCCCNC(=O)Cn1c(SCc2cccc(C)c2)nc2ccncc21 | / | / | / | . | .
Cc1nc2cccnc2n1-c1cccc(C(=O)NCCN(C)C)c1 | / | / | / | . | .
CN(C)c1ccc(N=C/C=C2/N(C)c3ccccc3C2(C)C)cc1 | . | -64 | . | 5.2µM | 7.3µM
O=C(N/N=C/c1ccccc1Cl)C1CC1 | . | ? | . | . | .
COc1cc(C(=O)N/N=C(\C)Cc2ccccc2)cc(OC)c1OC | 1.03µM | . | 1.16µM | . | .
CCn1c2ccccc2c2nnc(SCC(=O)N3CC(C)OC(C)C3)nc21 (centres undefined) | .[9.24 µM] | . | . | 16µM | ?
Cc1cc(C)cc(NC(=O)CSc2nnc(CNC(=O)c3c(F)cccc3Cl)o2)c1 | / | / | / | . | .
COc1ccc(-c2cc(C(=O)N(C)CC(=O)Nc3cccc(F)c3)c3ccccc3n2)cc1 | ? | -56 | . | ? | 16µM
Cc1ccc(-c2nn(-c3cc(N4CCNCC4)ccc3[N+](=O)[O-])c(=O)c3ccccc23)cc1 | ? | -182 | 15µM | 4.1µM | 3.7µM
CC1=NNC(=O)/C1=C\c1cn(-c2ccccc2)nc1-c1ccc(F)cc1 | 5.8µM | -100.3 | 10.3µM | 1.46µM | 3.66µM
O=c1c(-c2ccco2)[n+]([O-])c2ccccc2n1OCc1ccccc1[N+](=O)[O-] | ? | . | . | ? | ?
CCCCCn1c(=O)[nH]c2cc(C(=O)NCCN(CC)CC)ccc2c1=O | ? | . | ? | 21µM | 9.2µM
Cc1cc(Cl)ccc1OCC(=O)N1CCOc2ccc(CN3C[C@@H](C)O[C@@H](C)C3)cc2C1 | / | / | / | ? | .[9.04 µM]
CSc1ccc(CN(C)C(=O)c2cc(Cl)c3c(c2)OCCO3)cc1 | . | . | . | . | .
CN(CC1CCCN(CCc2ccc(Cl)cc2)C1)C(=O)c1ccc2nc[nH]c2c1 (centres undefined) | . | . | . | . | ?
Cc1cc(C(=O)NC2CCCc3c2cnn3-c2ccc(C)c(C)c2)nc(C)n1 (centres undefined) | . | . | . | 16.4µM | ?
CCN1CCC(N[C@H]2C[C@@H](C(=O)NC)N(Cc3cccc4ccccc34)C2)CC1 | / | / | / | ? | .[9.04 µM]
O=S(=O)(Nc1ccc(N2CCCCC2)cc1)c1ccc(F)cc1 | . | . | . | 29µM | 16µM
SMILES | HT1080 IDH1KD tx | IL-1B inflam inh | HT1080-NT tox | DT40 TDP1 no CPT | DT40 TDP1 CPT
CCOC(=O)[C@]12CCCC=C1N(CCc1ccc(OC)c(OC)c1)C(=O)[C@H](CC(=O)NCc1ccccc1)C2 | . | ? | . | 13µM | 16µM
O=C(CCN1CCC2CCC(C2)C1)c1ccc(F)cc1 (centres undefined) | . | . | . | 2.9µM | 3.3µM
Cn1c(NC(=O)/C=C\c2ccccc2)cc(=O)n(C)c1=O | . | . | . | ? | .
CN(CC(=O)Nc1ccc(F)cc1)C(=O)c1cc(-c2ccco2)nc2ccccc12 | . | . | . | ? | .
O=C(NCc1cccs1)C1CCCN(c2nc3ccccc3o2)C1 (centres undefined) | . | . | ? | . | .
CCn1c2ccccc2c2cc(NC(=O)COc3ccccc3)ccc21 | . | . | . | 23µM | 18µM
COc1cc(CC(=O)Oc2ccc3c(c2)OCO3)cc(OC)c1OC | . | . | . | ? | ?
Nc1c(C(=O)N/N=C/c2ccc(OCc3ccccc3)cc2)cnn1-c1ccccc1 | . | . | . | 12µM | 16µM
Cc1cccc(N2CCN(S(=O)(=O)c3cc(C(=O)Nc4ccc(Oc5ccccc5)cc4)ccc3F)CC2C)c1 (centres undefined) | / | / | / | 2.9µM | 2.1µM
